Assay outcomes as filed in PubChem.
The list is not random: actives were taken first. Their share in the collection is about 9.9%.
SW480 rereplic = inducers of DNA re-replication in SW480 colon cancer cells | SW480 DNA re-replication, Hoechst DNA content imaging, 48 h | Potency, µM (titrated, usually from 46.1 µM), actives largely listed as activators | hit rate 1.8% among 340,000 | AID 624297; further: nearly all actives have a fitted effect of over 55% in size
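Compounds, transferred as 23 nL by pin tool, were incubated with cells for 48 hr; DNA content per nucleus was then quantified by Hoechst staining and fluorescence plate imaging.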
KB-V1 cytotox = KB-V1 MDR subline cytotoxicity. KB-V1 MDR cells viability, CellTiter-Glo, 72 h. Potency, µM (doses to about 46.1 µM), hits mostly cytotoxic. hit rate 3.4% among 400,000; further: nearly all actives have a fitted effect of over 60% in size
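Drug-selected KB-V1 cells, grown in DMEM lacking phenol red with 10% FBS, receive compound titrations; after three days at 37 degrees C, surviving cell ATP is quantified by CellTiter-Glo luminescence and responses normalized and curve-fitted.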
IL-1B inflam inh = inflammasome signaling inhibition, IL-1 beta readout; THP-1 LPS/ATP IL-1B secretion, AlphaLISA, 16 h; active compounds read low; activity change, % at 57.5 µM; hit rate 4.7% among 360,000; in the data active means activity change below about -50%; inconclusive means mostly about -30% to -49%
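THP-1 cells pretreated 1 hr with compounds (up to 57.5 uM final), then stimulated with LPS (250 ng/mL final) plus ATP (1.25 mM final); secreted IL-1B measured by AlphaLISA after 16 hr, decreased signal indicating inhibition.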
MCF10A rereplic = induces DNA re-replication in MCF 10a normal breast cells | MCF 10A DNA re-replication, Hoechst nuclear intensity, 48 h | Potency, µM (highest dose often 46.1 µM), actives largely listed as activators | AID 624296 | hit rate 2.9% among 350,000; further: nearly all actives have a fitted effect of over 50% in size
KB-3-1 tox = KB-3-1 parental cell cytotoxicity. KB-3-1 viability, CellTiter-Glo ATP luminescence, 72 h. Potency, µM (top dose mostly 46.1 µM), usual class: cytotoxic. hit rate 1.4% among 400,000. AID 1347075; further: nearly all actives have a fitted effect of over 60% in size
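Cytotoxicity in the drug-sensitive parental line KB-3-1 was scored as loss of CellTiter-Glo luminescence following 72 h incubation with compound. Values come from curve fitting of normalized concentration-response data.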
Each line names hits and unclear results; the compound was inactive in the other large screens; ! = a repeat was not active. Unless noted, the call rests on the fitted dose curve; in most records, active means well fitted curve in the direction sought with a large enough effect; inconclusive means small, poorly fitted or top-dose-only effect, or another doubt; inactive means no such curve, though single readings can be large; an effect the other way counts as inactive or inconclusive.

CCN(CC)S(=O)(=O)c1cc(C(=O)Nc2cc(C)on2)c(Cl)cc1Cl	SW480 rereplic inconclusive, IL-1B inflam inh -94, MCF10A rereplic inconclusive
CCOc1ccc(NC(=O)c2cccc3ccccc23)cc1	SW480 rereplic inconclusive, KB-V1 cytotox 5.8µM, KB-3-1 tox inconclusive
O=C(O)CSc1cc(C(=O)c2cc(F)ccc2O)cn2c(=O)c3c(-c4ccccc4)csc3nc12	MCF10A rereplic 13µM
Cc1nc2cc(-c3ccccc3)sc2c(=O)n1N	KB-3-1 tox 3.7µM
COc1ccc(OCC(=O)OCc2cc(=O)n3nc(C4CCCCC4)sc3n2)cc1	none (no result: SW480 rereplic, IL-1B inflam inh, MCF10A rereplic)
Cc1nn(-c2ccccc2)c(C)c1NC(=O)COc1ccc2ccccc2c1	KB-V1 cytotox 14.6µM, MCF10A rereplic inconclusive, KB-3-1 tox inconclusive
Cc1ccc(C2=CC(c3ccc(N(C)C)cc3)n3nnnc3N2)cc1 (centres undefined)	SW480 rereplic inconclusive, MCF10A rereplic 23µM
COc1ccc(/C=N/Nc2cc(C)nc(-n3nc(C)cc3C)n2)c(OC)c1	SW480 rereplic inconclusive, KB-V1 cytotox inconclusive, IL-1B inflam inh -104, MCF10A rereplic inconclusive
O=C(NCCc1csc(-c2cccc(F)c2)n1)c1cccs1	none (no result: SW480 rereplic, IL-1B inflam inh, MCF10A rereplic)
CCN1CCN(c2nc(-c3ccccn3)nc3ccccc23)CC1	SW480 rereplic inconclusive, KB-V1 cytotox 5.2µM
CCOc1ccc(-n2c(C)c(C(=O)OC)c3cc(O)ccc32)cc1	none
COc1ccccc1C1CC(=O)Oc2cc(C)c(Cl)c(C)c21 (centres undefined)	MCF10A rereplic inconclusive
CCN(CC(=O)Nc1ccc(OC)cc1)C(=O)c1ccc2[nH]c3c(c2c1)CC(C)CC3 (centres undefined)	KB-V1 cytotox inconclusive, IL-1B inflam inh inconclusive, KB-3-1 tox inconclusive
CCc1nc2ccc(C(=O)Nc3cc(-c4ccccc4)ccc3OC)cn2c1N(C=O)CCC(C)C	IL-1B inflam inh -60 (no result: SW480 rereplic, MCF10A rereplic)
CCN(CCCNC(=O)c1cn(CC)c2ccc(S(=O)(=O)N(C)C)cc2c1=O)c1cccc(C)c1	KB-V1 cytotox 16µM, KB-3-1 tox inconclusive
Cc1cccc(OCCNC(=O)CCNS(=O)(=O)c2ccc3ccccc3c2)c1	KB-V1 cytotox 18µM
Cc1cc(Cl)c(OCCCNC2CCCC2)c(Br)c1	SW480 rereplic inconclusive, KB-V1 cytotox inconclusive, IL-1B inflam inh -73
COCc1c(C(=O)OCC(=O)N2c3ccccc3NC(=O)C2(C)C)oc2ccccc12	KB-V1 cytotox 16µM, MCF10A rereplic inconclusive
C/C(=N/NC(=O)c1cccs1)c1ccc(NC(=O)COc2ccc(Cl)cc2Cl)cc1	SW480 rereplic 9.2µM, MCF10A rereplic 6.51µM
CCOc1ccc2cc(C3CC(c4ccco4)=NN3S(=O)(=O)c3ccccc3)c(Cl)nc2c1 (centres undefined)	KB-V1 cytotox 5.8µM
CC1CN(Cc2ccccc2)C(C)CC1O (centres undefined)	MCF10A rereplic inconclusive
N#CC(C#N)=c1ccc2c(c1)NC1(CCCCC1)N=2	SW480 rereplic 13µM, KB-V1 cytotox inconclusive, IL-1B inflam inh -104, MCF10A rereplic inconclusive, KB-3-1 tox inconclusive
O=C(CN1C(=O)C(=O)N(Cc2ccccc2)C1=O)Nc1ccc(F)c(Cl)c1	none
O=C(COc1cccc(F)c1)Nc1nc(-c2cccnc2)cs1	none
Cc1cc2oc3c(c(=O)c2cc1C)C(c1cccc(Br)c1)N(Cc1ccco1)C3=O (centres undefined)	MCF10A rereplic 10µM
CC(C)[C@H](NC(=O)OC(C)(C)C)c1cc(C(=O)N[C@@H](C)c2ccccc2)c(N)s1	none (no result: SW480 rereplic, MCF10A rereplic)
O=C(Cn1ncc2c([nH]c3ccccc32)c1=O)NCc1cccc(Cl)c1	none (no result: SW480 rereplic, IL-1B inflam inh, MCF10A rereplic)
O=c1[nH]c(N2CCCCC2)nc2ncn(Cc3ccccc3)c12	IL-1B inflam inh inconclusive
CCN(C(=O)c1ccc2c(SCC(=O)O)c3c(nc2c1)CCC3)c1cc(Cl)ccc1OC	none
O=C(NC(NC(=O)c1ccccc1)c1cccc([N+](=O)[O-])c1)c1ccccc1	none
O=C(NCc1ccc2c(c1)CCN2C(=O)c1ccccc1)c1ccc(Br)o1	none (no result: SW480 rereplic, IL-1B inflam inh, MCF10A rereplic)
CCOc1cc(N2CCOCC2)c(OCC)cc1NC(=O)c1nn(CC)c(=O)c2ccccc12	KB-V1 cytotox 3.66µM, MCF10A rereplic inconclusive, KB-3-1 tox inconclusive
CCn1cc(C(=O)N2CCN(c3ccccc3)CC2)c(=O)c2cc(S(=O)(=O)N3CCC(C)CC3)ccc21	none (no result: SW480 rereplic, IL-1B inflam inh, MCF10A rereplic)
COc1ccc(C(=O)NCC(c2ccc(N(C)C)cc2)N2CCc3ccccc32)cc1OC (centres undefined)	none (no result: SW480 rereplic, IL-1B inflam inh, MCF10A rereplic)
CCCOc1ccc(-c2nc(C#N)c(N3CCc4ccccc4C3)o2)cc1	KB-V1 cytotox 16.4µM
Cc1nn(-c2ccccc2)c(C)c1/C=N/NC(=O)c1cc(C(C)(C)C)[nH]n1	KB-V1 cytotox inconclusive
